Assay results reported in the supplement of paper PMC3334620.
In all, about 33,000 sequences were measured (“E-score (-0.5 to 0.5)”: median about -0.0014, highest 2% from about 0.25 on). The sample as a whole holds a higher share of the highest values than the screen did.

Each sequence was assayed against T1, Cad1 (UniProt P24813) (assay: PBM E-score (8-mer binding enrichment) (E-score (-0.5 to 0.5)); higher = stronger / more preferred TF binding). Conditions: protein concentration: 100 nM; construct: GST-full length.
T1 sequence: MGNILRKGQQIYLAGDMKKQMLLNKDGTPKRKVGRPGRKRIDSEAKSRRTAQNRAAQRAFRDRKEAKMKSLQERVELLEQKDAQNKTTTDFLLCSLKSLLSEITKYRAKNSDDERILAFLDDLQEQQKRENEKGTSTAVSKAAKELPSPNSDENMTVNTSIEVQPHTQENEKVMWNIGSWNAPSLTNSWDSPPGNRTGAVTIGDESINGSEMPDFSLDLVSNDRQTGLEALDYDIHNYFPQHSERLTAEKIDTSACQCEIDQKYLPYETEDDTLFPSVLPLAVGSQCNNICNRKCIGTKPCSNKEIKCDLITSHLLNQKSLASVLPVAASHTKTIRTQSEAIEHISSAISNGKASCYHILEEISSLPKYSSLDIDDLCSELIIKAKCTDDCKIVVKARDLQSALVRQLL
Method in brief: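 Universal all-10-mer Agilent arrays, fresh or stripped once, were converted to double-stranded form by primer extension. GST-tagged yeast transcription factors from PURExpress in vitro transcription/translation, full-length or DNA-binding domain only, were applied at about 100-200 nM and detected with fluorescent anti-GST. After masliner normalisation, the Universal PBM Analysis Suite scored each ungapped eight-base word together with its reverse complement by E-score.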

Question: With CATGCATA as the sequence, how does the “PBM E-score” value read?
Answer: 0.156

Question: ACAGCACG was tested. Which “PBM E-score” value did it give?
Answer: -0.0152

Question: GAATTATA was tested. Which “PBM E-score” value did it give?
Answer: 0.19

Question: With AGCGTACG as the sequence, how does the “PBM E-score” value read?
Answer: 0.00701

Question: How did the “PBM E-score” value turn out when AAATATGT was run?
Answer: 0.277

Question: How did the “PBM E-score” value turn out when CTCCATAC was run?
Answer: -0.104

Question: CTTTCATC was tested. Which “PBM E-score” value did it give?
Answer: 0.0102

Question: How did the “PBM E-score” value turn out when AGCGATGG was run?
Answer: -0.0366

Question: How did the “PBM E-score” value turn out when ACTTATCT was run?
Answer: 0.0827

Question: CATTAACA was tested. Which “PBM E-score” value did it give?
Answer: 0.16

Question: With GATAATTA as the sequence, how does the “PBM E-score” value read?
Answer: 0.297

Question: With AATAATAA as the sequence, how does the “PBM E-score” value read?
Answer: 0.305

Question: With ACGATCGT as the sequence, how does the “PBM E-score” value read?
Answer: -0.0266

Question: For GCTGACCA, which “PBM E-score” value is on record?
Answer: 0.252

Question: ACTCGAAA was tested. Which “PBM E-score” value did it give?
Answer: -0.0505

Question: How did the “PBM E-score” value turn out when AAATTTGG was run?
Answer: 0.075

Question: How did the “PBM E-score” value turn out when ATCGATCG was run?
Answer: 0.188

Question: For CGAGCTTC, which “PBM E-score” value is on record?
Answer: 0.258

Question: Which “PBM E-score” value does the source give for CTTCTGAA here?
Answer: 0.0469

Question: With GATACCCA as the sequence, how does the “PBM E-score” value read?
Answer: 0.122

Question: With GAACGTTC as the sequence, how does the “PBM E-score” value read?
Answer: -0.0713

Question: For CTAGGTGC, which “PBM E-score” value is on record?
Answer: -0.221

Question: With AATTTATA as the sequence, how does the “PBM E-score” value read?
Answer: 0.241

Question: With CAAGGGAC as the sequence, how does the “PBM E-score” value read?
Answer: -0.0828

Question: Which “PBM E-score” value does the source give for CGCTATGA here?
Answer: 0.119

Question: Which “PBM E-score” value does the source give for CCCCCTGA here?
Answer: -0.414

Question: Which “PBM E-score” value does the source give for CGATCCCA here?
Answer: -0.0615

Question: AGCTGAAT was tested. Which “PBM E-score” value did it give?
Answer: -0.00032

Question: How did the “PBM E-score” value turn out when AGAGTGTC was run?
Answer: 0.198

Question: For TCCCGCGA, which “PBM E-score” value is on record?
Answer: 0.0875

Question: How did the “PBM E-score” value turn out when GGCGCACA was run?
Answer: 0.00969

Question: Which “PBM E-score” value does the source give for CGATTACA here?
Answer: 0.197

Question: With GTCGCGAC as the sequence, how does the “PBM E-score” value read?
Answer: 0.391

Question: For AAAATATT, which “PBM E-score” value is on record?
Answer: 0.192

Question: CGGAAAAC was tested. Which “PBM E-score” value did it give?
Answer: 0.221

Question: AATATTGG was tested. Which “PBM E-score” value did it give?
Answer: 0.0135

Question: With CGAAGCTC as the sequence, how does the “PBM E-score” value read?
Answer: -0.231

Question: For ACGTAATA, which “PBM E-score” value is on record?
Answer: 0.311

Question: For TAATATAA, which “PBM E-score” value is on record?
Answer: 0.332

Question: With CATATTTA as the sequence, how does the “PBM E-score” value read?
Answer: 0.232

Question: CGAAATCA was tested. Which “PBM E-score” value did it give?
Answer: 0.306

Question: With AAACTTAA as the sequence, how does the “PBM E-score” value read?
Answer: 0.171

Question: ATATTACG was tested. Which “PBM E-score” value did it give?
Answer: 0.24

Question: GCAAATAC was tested. Which “PBM E-score” value did it give?
Answer: 0.0468

Question: How did the “PBM E-score” value turn out when AGCAGATC was run?
Answer: 0.256

Question: Which “PBM E-score” value does the source give for ATAGCTAG here?
Answer: -0.106

Question: Which “PBM E-score” value does the source give for AGTATACA here?
Answer: 0.207

Question: With ATGGCCTG as the sequence, how does the “PBM E-score” value read?
Answer: 0.0685

Question: CCATAAGA was tested. Which “PBM E-score” value did it give?
Answer: -0.0777

Question: ATTATCGG was tested. Which “PBM E-score” value did it give?
Answer: 0.0117

Question: How did the “PBM E-score” value turn out when ACCTTTAG was run?
Answer: -0.142

Question: AATCAACA was tested. Which “PBM E-score” value did it give?
Answer: 0.275

Question: With AAGTGGCA as the sequence, how does the “PBM E-score” value read?
Answer: -0.0104

Question: Which “PBM E-score” value does the source give for ATTTGAAA here?
Answer: 0.251

Question: GTACTAAA was tested. Which “PBM E-score” value did it give?
Answer: 0.054

Question: How did the “PBM E-score” value turn out when CGATTCTC was run?
Answer: 0.0405

Question: With GTCGCGAA as the sequence, how does the “PBM E-score” value read?
Answer: 0.0594

Question: For CCCTACAA, which “PBM E-score” value is on record?
Answer: -0.14

Question: With ACGCGTCA as the sequence, how does the “PBM E-score” value read?
Answer: 0.198

Question: For AGTAAGCG, which “PBM E-score” value is on record?
Answer: 0.338

Question: How did the “PBM E-score” value turn out when ATTATTTG was run?
Answer: 0.175

Question: How did the “PBM E-score” value turn out when ACTTATCA was run?
Answer: 0.116

Question: ATTAATGG was tested. Which “PBM E-score” value did it give?
Answer: 0.239

Question: For CCAAATGC, which “PBM E-score” value is on record?
Answer: -0.0453

Question: With CATACATA as the sequence, how does the “PBM E-score” value read?
Answer: 0.161

Question: How did the “PBM E-score” value turn out when GGACCACA was run?
Answer: 0.137

Question: Which “PBM E-score” value does the source give for ATGAGTAC here?
Answer: 0.0206

Question: With AAGCGCTT as the sequence, how does the “PBM E-score” value read?
Answer: 0.421

Question: For CAGCTCGA, which “PBM E-score” value is on record?
Answer: 0.0283

Question: For GGAAATTA, which “PBM E-score” value is on record?
Answer: 0.208

Question: ATCAGTTA was tested. Which “PBM E-score” value did it give?
Answer: 0.212

Question: With TACTAATA as the sequence, how does the “PBM E-score” value read?
Answer: 0.285

Question: How did the “PBM E-score” value turn out when ATAATTGA was run?
Answer: 0.149

Question: Which “PBM E-score” value does the source give for AGTGGTAC here?
Answer: -0.103

Question: How did the “PBM E-score” value turn out when CGTTGGAC was run?
Answer: -0.137

Question: For AATAACGG, which “PBM E-score” value is on record?
Answer: 0.253

Question: How did the “PBM E-score” value turn out when CACGAGCC was run?
Answer: -0.209

Question: With AAGGGGGT as the sequence, how does the “PBM E-score” value read?
Answer: -0.389

Question: For AATTTATG, which “PBM E-score” value is on record?
Answer: 0.229

Question: Which “PBM E-score” value does the source give for GTCTCCTA here?
Answer: -0.194

Question: ATGTTTTA was tested. Which “PBM E-score” value did it give?
Answer: 0.0134

Question: Which “PBM E-score” value does the source give for ATCCTAGA here?
Answer: -0.0558

Question: For GTACGCAA, which “PBM E-score” value is on record?
Answer: 0.0953

Question: How did the “PBM E-score” value turn out when TGTAGTAA was run?
Answer: 0.145

Question: For TAGCGACA, which “PBM E-score” value is on record?
Answer: 0.0174

Question: For ATATACTC, which “PBM E-score” value is on record?
Answer: -0.0465

Question: How did the “PBM E-score” value turn out when GCTGCCCC was run?
Answer: -0.107
